Source: PubChem
Shown are actives, neighbours in structure and some others; about 4.1% of the full set was active somewhere.
ssDAF-12 act: activators of S. stercoralis DAF-12 nuclear receptor. 1% of 370,000 active. HEK293 ssDAF-12/GRIP1 lit1-tk-luc reporter, luminescence; % of 3 µM dafachronic acid response. activation, % at 6.8 µM;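 active = activation above the mean over all tested compounds plus 3 SD, cut at about 0.9% in these data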;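 also: 0% = DMSO-only wells and 100% = 3 µM delta7-dafachronic acid wells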
hgDAF12 agonist: activates the H. glycines DAF-12 receptor ligand-binding domain; activation, % at 6.8 µM; AID 687014; HEK293 GAL4-hgDAF12 UAS-luciferase reporter, agonist luminescence; normalized to butyrate control; 1.8% of 370,000 active;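 active = activation above a cutoff set at the mean of all screened compounds plus 3 SD, cut at about 10% in these data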;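 also: 0% = DMSO wells and 100% = sodium butyrate wells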
PolyA inhibitor: yeast polyadenylation inhibition. S. cerevisiae SKY197-pL101 polyadenylation reporter, beta-gal luminescence; efflux-impaired pdr1/pdr3 knockout yeast; score 100 = 6 SD above DMSO. activity score, % at 12 µM. 0.02% of 300,000 active;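 active = lowest replicate activity score at least 50, where 100 means six control SD above control mean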;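 also: yeast exposed to compound for 9 h at 30 °C; higher score means more reporter readthrough which indicates perturbed polyadenylation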
hcDAF-12 act: H. contortus DAF-12 activation, primary screen; HEK293 hcDAF-12 lit1-tk-luc reporter, luminescence; 0% DMSO, 100% Δ7-dafachronic acid; 1.4% of 370,000 active; AID 652067; activation, % at 6.8 µM;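 active = activation above the mean of all tested compounds plus 3 SD, cut at about 5.5% in these data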;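 also: 100% = response to 3 µM Δ7-dafachronic acid high control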
DAX1 inh-1: inhibitors of DAX1 repression of SF-1 activated StAR promoter; HEK293T StAR-luciferase reporter, SF-1/DAX-1 repression relief; inhibition, % at 6.8 µM; 1.1% of 370,000 active; AID 652010;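 active = inhibition above the mean over all tested compounds plus 3 SD, cut at about 3.6% in these data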;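 also: 0% = DAX-1 cells with DMSO and 100% = cells lacking DAX-1 with DMSO; higher inhibition means more luminescence from relief of DAX-1 repression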
DAX1 inh-2: NR0B1 (DAX1) inhibition | inhibition, % at 6.75 µM | 0.99% of 340,000 active | HEK293 Gal4-DAX1 luciferase reporter, luminescence | AID 504766 | P51843;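 active = inhibition above the mean over all tested compounds plus 3 SD, cut at about 4.2% in these data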;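 also: 0% = DAX1-transfected cells with DMSO and 100% = empty-vector control cells with DMSO; inhibition shows as a rise in luminescence from relieved DAX1 repression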
Target sequence (P51843 207-470 limits assumed): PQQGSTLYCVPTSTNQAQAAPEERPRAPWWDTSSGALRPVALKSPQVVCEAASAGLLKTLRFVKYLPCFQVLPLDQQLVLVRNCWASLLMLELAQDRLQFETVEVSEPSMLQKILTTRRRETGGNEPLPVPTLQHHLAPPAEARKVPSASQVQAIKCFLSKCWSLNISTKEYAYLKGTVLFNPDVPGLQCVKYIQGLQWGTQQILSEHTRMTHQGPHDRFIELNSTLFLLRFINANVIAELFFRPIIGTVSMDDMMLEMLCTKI
* = called active by the depositor; . = not tested or not shown; ! = not confirmed by another sample.

SMILES	ssDAF-12 act	hgDAF12 agonist	PolyA inhibitor	hcDAF-12 act	DAX1 inh-1	DAX1 inh-2
Cc1cc(NC(=O)CSCC(=O)Nc2cc(C(F)(F)F)ccc2N2CCCCC2)no1	0.1	5.3	.	6.0*	1.6	0.1
O=C(N/N=C/c1cc2c(cc1Cl)OCO2)c1ccccn1	-1.2	8.0	19.9	3.0	2.0	3.8
COc1ccc(Nc2nc(C)cc(C)c2C(N)=O)cc1	-0.1	3.1	-0.3	1.0	-0.4	1.6
COC(=O)[C@@H](C)NC(=O)c1ccc2oc(CCc3ccccc3)nc2c1	-0.2	11.2*	-0.2	4.1	0.5	2.7
O=C(Nc1nc(Cc2ccccc2)c(Cc2ccccc2)n1Cc1ccccc1)c1ccccc1	-1.3	-1.4	.	-0.9	0.3	.
Cc1ccc(OC(=O)COc2ccccc2C)c(-n2nc3ccccc3n2)c1	-0.2	9.6	-13.4	6.2*	3.1	1.4
CCOc1ccccc1C(=O)Nc1ccccc1O	-1.0	0.5	-2.3	0.7	-0.9	-1.4
COc1ccccc1NC(=O)Cn1nnc(-c2ccccc2NS(=O)(=O)c2ccccc2)n1	-1.5	-5.2	-7.9	-2.2	-1.9	-2.1
O=C(c1cc(-c2ccc(F)cc2)on1)N1CCCCCC1	-0.4	12.3*	21.2	2.4	1.5	2.9
CCc1ccc(N2CN=c3s/c(=C\c4ccccc4)c(=O)n3C2)cc1	-1.8	1.2	13.9	-2.6	-0.1	5.3*
COc1cc(/C=N/N=C(\N)c2nonc2N)ccc1O	-0.7	8.4	-6.4	0.0	1.7	2.4
Cc1ccc(S(C)(=O)=NC(=O)NC(=O)c2c(Cl)cccc2Cl)cc1 (stereo not drawn)	-1.4	0.9	2.5	-0.6	0.3	4.9*
Cc1ccc(OCCSc2nc3ncnc(N)c3[nH]2)cc1	-1.6	0.1	6.9	-1.3	1.3	4.3*
O=C(N/N=C/c1cnc(N2CCCCC2)s1)c1ccc(Cl)cc1	-1.7	6.2	3.6	-0.4	0.2	-0.4
O=C(COC(=O)c1ccc2ccccc2n1)NCc1ccccc1	-0.7	1.6	-0.9	0.3	-0.3	4.9*
COC(=O)[C@H](Cc1ccccc1)N1CC(N2CCCC2)CS1(=O)=O (stereo partly drawn)	-1.1	6.3	.	1.6	-0.2	.
Nc1ccc2oc3ccccc3c2c1	-0.2	9.7	-0.6	6.1*	0.6	0.9
O=C(Oc1cc2oc(=O)c3c(c2cc1Cl)CCCC3)c1ccco1	-1.2	3.1	-26.6	-0.1	-0.2	4.7*
CC(=O)Nc1nc(C)c(-c2csc(Nc3ccccn3)n2)s1	-1.4	10.5*!	-2.7	2.7	0.8	3.4
COc1cccc(CNC(=O)[C@H]2CCCN2C(=O)[C@H]2CCCN2C(=O)c2ccc(F)c(C(F)(F)F)c2)c1	-1.2	-1.0	.	-1.1	-0.2	.
CCN(CCn1cccn1)C(=O)CCc1nnc(Cc2c[nH]c3ccccc23)o1	-0.2	1.1	4.5	4.8	0.3	0.1
Cc1ccc(-c2cn(-c3ccccc3F)c(=S)[nH]2)cc1	0.6	11.0*	1.2	3.3	1.2	4.4*
Cc1ccc(NC(=O)C(=O)c2ccc(C)cc2)cc1	0.0	12.4*	-8.0	2.7	2.1	1.3
Cc1cc(C)n2c(SCc3ccc(C#N)cc3)nnc2n1	-1.4	-3.2	14.2	0.4	-1.2	-0.2
C[C@@H]1CN([C@@H](C)CO)C(=O)c2cc(-c3cccnc3)cnc2O[C@H]1CN(C)C(=O)c1cccc(F)c1	-0.2	0.4	.	0.0	-0.4	6.5*
SMILES	ssDAF-12 act	hgDAF12 agonist	PolyA inhibitor	hcDAF-12 act	DAX1 inh-1	DAX1 inh-2
CC(=O)Oc1oc(-c2ccccc2)nc1/C=N/c1ccccn1	-0.7	5.9	23.9	1.8	1.6	5.1*
Cc1cc(C)n2c(SCc3cccs3)nnc2n1	-1.3	-0.9	5.9	-0.7	0.6	0.1
COC(=O)c1sc(N2C(=O)c3oc4ccccc4c(=O)c3C2c2cccc(O)c2)nc1C (stereo not drawn)	-1.1	-0.9	-11.2	0.4	0.4	0.7
Nc1ccc(S(=O)(=O)N2CCCC2)cc1	-1.6	1.4	-20.1	0.7	0.7	6.0*
O=c1c(O)c(-c2ccccc2)oc2ccccc12	-1.2	7.3	.	-2.9	1.2	4.9*
O=C(Nc1cccc(-c2cn3c(n2)SCC3)c1)c1ccc2ccccc2n1	0.4	12.1*	-9.2	4.3	2.9	-0.8
